In the library only some 1.3% were active in any assay of this set; here they are far more common.
AmpC no deterg: qHTS Inhibitors of AmpC Beta-Lactamase (assay without detergent); Potency, µM (titrated, usually from 57.1 µM), without a hit: top-dose activity change, negative = inhibition, hits mostly inhibitors; P00811; AmpC nitrocefin hydrolysis, absorbance 480 nm, 0.0001% Triton; AID 485341, 2010; 0.52% of 330,000 active;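 also: plate controls were no compound for no effect and no enzyme for full effect; nearly all actives have a fitted effect of over 20% in size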
Target sequence (P00811 whole entry, looked up): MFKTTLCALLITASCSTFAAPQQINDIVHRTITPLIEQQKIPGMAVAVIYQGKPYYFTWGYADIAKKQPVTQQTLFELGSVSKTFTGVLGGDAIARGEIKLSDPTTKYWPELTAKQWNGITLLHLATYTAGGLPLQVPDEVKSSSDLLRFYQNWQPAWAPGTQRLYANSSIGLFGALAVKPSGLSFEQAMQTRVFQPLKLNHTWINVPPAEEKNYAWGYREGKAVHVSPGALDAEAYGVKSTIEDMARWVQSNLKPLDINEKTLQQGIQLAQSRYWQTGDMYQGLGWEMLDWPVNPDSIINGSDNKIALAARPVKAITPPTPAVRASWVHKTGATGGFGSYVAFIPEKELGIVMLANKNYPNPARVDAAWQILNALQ
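AmpC (5.3 nM in the dispensed reagent) in 20 mM phosphate pH 7.0 with 0.01% (detergent screen) or 0.0001% Triton X-100 was preincubated with compounds for 15 min at room temperature. Nitrocefin was then added from an 800 uM solution, and hydrolysis was followed at 480 nm.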
SARS PLpro yeast: qHTS of Yeast-based Assay for SARS-CoV PLP | S. cerevisiae expressing SARS-CoV PLpro, growth rescue | Potency, µM (doses to about 32.9 µM), without a hit: at the top dose activity, positive = growth rescue, usual class: activators | 0.19% of 330,000 active | AID 485353, 2010; calls by dose curve; also: 0% is about no effect; nearly all actives have a fitted effect of over 55% in size
AmpC inh detg: qHTS Inhibitors of AmpC Beta-Lactamase (assay with detergent). AmpC hydrolysis of nitrocefin, absorbance 480 nm, 0.01% Triton. 0.041% of 370,000 active. Potency, µM (top dose mostly 114 µM), for the others: top-dose activity change, negative = inhibition, usual class: inhibitors. P00811;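 also: 0% = no-compound wells and -100% = no-enzyme wells; nearly all actives have a fitted effect of over 25% in size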
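20 mM phosphate pH 7.0 + 0.01% (detergent screen) or 0.0001% Triton X-100; 5.3 nM AmpC reagent; cpd preinc 15 min RT; nitrocefin (800 uM stock) to start; A480 q20 s × 4 min; Activity was normalised to no-enzyme and no-compound control wells.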
VACV mCherry inh: qHTS for Stage-Specific Inhibitors of Vaccinia Orthopoxvirus: mCherry Reporter Primary qHTS. AID 720579, 2013. Potency, µM (series often up to 36.5 µM), for inactives: at the highest dose activity change, negative = inhibition, usual class: inhibitors. Vaccinia virus mCherry reporter infection, fluorescence. 0.63% of 310,000 active; calls by dose curve; tested in A549 cells; also: % is scaled to controls: 0 for no effect and ±100 for the full control effect; nearly all actives have a fitted effect of over 35% in size
AMA1-RON2 inh: qHTS for Inhibitors of AMA1-RON; Towards Development of Antimalarial Drug Lead: Primary Screen. Plasmodium falciparum AMA1 (3D7) - RON2 peptide interaction. AlphaScreen AMA1-biotinylated RON2 peptide binding. Potency, µM (doses to about 58.2 µM), for the others: at the top dose activity change, negative = inhibition, hits mostly inhibitors. 0.2% of 360,000 active;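 also: 0% = vehicle wells and -100% = peptide control; nearly all actives have a fitted effect of over 45% in size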
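AMA1 (3D7) with his tag at 25 nM final met compounds first, then biotinylated RON2 peptide at 25 nM; detection used donor plus acceptor beads, 10 µg/mL apiece, read by AlphaScreen after 30 min at room temperature.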
VACV Venus inh: qHTS for Stage-Specific Inhibitors of Vaccinia Orthopoxvirus: Venus Reporter Primary qHTS; 0.46% of 330,000 active; Vaccinia virus Venus reporter expression, fluorescence; Potency, µM (titrated, usually from 36.5 µM), inactives show top-dose activity change, negative = inhibition, usual class: inhibitors; AID 720580, 2013; calls by dose curve; tested in A549 cells; also: % is scaled to controls: 0 for no effect and ±100 for the full control effect; nearly all actives have a fitted effect of over 30% in size
Active calls of the source: *. Unless noted, calls follow the shape of the dose curve; as a rule, active = well fitted curve in the direction sought with a large enough effect; inconclusive = small, poorly fitted or top-dose-only effect, or another doubt; inactive = no such curve, though single readings can be large; an effect the other way counts as inactive or inconclusive. Potency is read from the fitted curve at half-maximal effect.

For CCN(CC)CCOC(=O)c1ccc(N/C=C(/C#N)c2nc(-c3ccc(OC)c(OC)c3)cs2)cc1 the results were AmpC no deterg 80%, SARS PLpro yeast 1%, AmpC inh detg 9%, VACV mCherry inh inactive, AMA1-RON2 inh 28µM* and VACV Venus inh 0%.
For CCOc1ccc(C(=O)NC(=S)Nc2ccc(NC(=O)CC)cc2)cc1[N+](=O)[O-] the results were AmpC no deterg -11%, SARS PLpro yeast -9%, AmpC inh detg inconclusive, VACV mCherry inh inactive, AMA1-RON2 inh 46% and VACV Venus inh -12%.
For COc1ccccc1C1CN(CC(=O)N2CCC(N3CCOCC3)CC2)Cc2ccccc2O1 (stereo not given) the results were VACV mCherry inh -3% and VACV Venus inh -3%.
`CCOC(=O)N1CCN(c2cc(=O)n(-c3ccc(Br)cc3)c(=O)[nH]2)CC1` gave AmpC no deterg 0.56µM*, SARS PLpro yeast 4%, AmpC inh detg inconclusive, VACV mCherry inh -13%, AMA1-RON2 inh 5% and VACV Venus inh 0%.
For CCC1(C2CCN(Cc3ccccc3Cl)CC2)NC(=O)N(CC2COc3ccccc3O2)C1=O (stereo not given) the results were VACV mCherry inh -18% and VACV Venus inh -19%.
For CC(=Nc1ccc(C)cc1C)c1sc2ccccc2c1O the results were AmpC no deterg -31%, SARS PLpro yeast -2%, AmpC inh detg -6%, VACV mCherry inh -9%, AMA1-RON2 inh 59% and VACV Venus inh -29%.
O=C1NC(=S)N(Cc2ccco2)C(=O)/C1=C\c1cccs1 was read as AmpC no deterg -60%, SARS PLpro yeast 2% and AmpC inh detg 45µM*.
Screening CC(C)Cn1c(C(C)NC(=O)Cc2ccccc2)nc2ccccc21 (stereo not given) returned AmpC no deterg 1.6µM*, SARS PLpro yeast 0%, AmpC inh detg inconclusive, VACV mCherry inh -10%, AMA1-RON2 inh 6% and VACV Venus inh -14%.
Screening CCOc1ccc(Cn2nnc(-c3ccc(S(C)(=O)=O)cc3)n2)cc1OCC returned AmpC no deterg 2%, SARS PLpro yeast 3%, AmpC inh detg -5% and AMA1-RON2 inh 3%.
CC(C)CCNC(=S)Nc1ccccn1 was read as AmpC no deterg -18%, SARS PLpro yeast inconclusive, AmpC inh detg -1%, VACV mCherry inh -15%, AMA1-RON2 inh -6% and VACV Venus inh -3%.
For COCCCNC(=O)C(=O)NCCCOC(C)C the results were AmpC no deterg 0.28µM*, SARS PLpro yeast 0%, AmpC inh detg 1% and AMA1-RON2 inh -11%.
For COc1ccc(CCNC(=O)Cn2c([N+](=O)[O-])cnc2C)cc1OC the results were AmpC no deterg -20%, SARS PLpro yeast 0%, AmpC inh detg 5%, VACV mCherry inh -6%, AMA1-RON2 inh 3% and VACV Venus inh 2%.
NC(=S)N/N=C1\CC(c2ccc3c(c2)OCCCO3)Oc2ccc(F)cc21 (stereo not given) was read as AmpC no deterg -39%, SARS PLpro yeast 1%, AmpC inh detg -6%, VACV mCherry inh -27%, AMA1-RON2 inh 7% and VACV Venus inh 0%.
`CCCCCCCNC(=O)C1(CC2CC(c3cccc(Br)c3)=NO2)CCN(C(=O)Cc2ccc(F)cc2)CC1` (stereo not given) gave AmpC no deterg -6%, SARS PLpro yeast 2%, AmpC inh detg inconclusive, VACV mCherry inh -1%, AMA1-RON2 inh 0% and VACV Venus inh -30%.
For CC(C)N1C[C@@H](Sc2ccccn2)C[C@H]1C(=O)Nc1ccc2c(c1)Nc1ccccc1CC2 the results were VACV mCherry inh -10% and VACV Venus inh 7%.
Screening CN1CCN(c2cc(N3CCN(C(=O)c4ccco4)CC3)c3c4c(onc24)-c2ccccc2C3=O)CC1 returned AmpC no deterg 99%, SARS PLpro yeast -5%, AmpC inh detg -2% and AMA1-RON2 inh 18µM*.
Cc1cc(C)cc(NS(=O)(=O)c2cnc(Cl)c(Cl)c2)c1 was read as AmpC no deterg -15%, SARS PLpro yeast -20%, AmpC inh detg -4%, AMA1-RON2 inh 11% and VACV Venus inh inconclusive.
OCCN1CCN(Cc2ccc3c(c2)CN(Cc2cccn2-c2ccccn2)CCO3)CC1 was read as VACV mCherry inh -10% and VACV Venus inh -13%.
Screening Cc1ccc(Cl)cc1N1CCN(S(=O)(=O)c2ccc3c(c2)NC(=O)C(C)C(=O)N3)CC1 (stereo not given) returned AmpC no deterg 11µM*, SARS PLpro yeast 0%, AmpC inh detg -5%, VACV mCherry inh inconclusive, AMA1-RON2 inh -9% and VACV Venus inh -24%.
`Cn1c(SCC2CCCO2)nnc1C1CCN(Cc2ccco2)CC1` (stereo not given) gave VACV mCherry inh -16% and VACV Venus inh -8%.
CCCCn1c(SCC(=O)c2ccc(O)c(O)c2)nc2ccsc2c1=O was read as AmpC no deterg -31%, SARS PLpro yeast inconclusive, AmpC inh detg -4%, VACV mCherry inh 22µM*, AMA1-RON2 inh 30% and VACV Venus inh inconclusive.
`Cc1cc(C)c2c(=N)c3ccccc3n(CCCCCCCCn3c4ccccc4c(=N)c4c(C)cc(C)nc43)c2n1` gave VACV mCherry inh 10µM*, AMA1-RON2 inh inconclusive and VACV Venus inh 10µM*.
Screening Cn1cccc1/C=N/N1CCN(Cc2ccccc2)CC1 returned AmpC no deterg 26%, SARS PLpro yeast -1%, AmpC inh detg 7% and AMA1-RON2 inh -17%.
C=CCc1cccc(/C=N/NC(=O)C(=O)Nc2ccc(C)cc2)c1O was read as AmpC no deterg -40%, SARS PLpro yeast 1%, AmpC inh detg -2%, VACV mCherry inh -2%, AMA1-RON2 inh 66% and VACV Venus inh -17%.
Screening O=C(Nc1ccc(-c2nc3ccccc3s2)cc1)c1cc(-n2cnnc2)ccc1Cl returned AmpC no deterg 102%, SARS PLpro yeast 9%, AmpC inh detg -17%, VACV mCherry inh inconclusive, AMA1-RON2 inh 10% and VACV Venus inh 7.9µM*.
For Fc1ccc(C2c3[nH]c4ccccc4c3CCN2Cc2cccn2-c2ncccn2)cc1 (stereo not given) the results were AmpC no deterg -8%, SARS PLpro yeast 1%, AmpC inh detg 1%, VACV mCherry inh 4.5µM*, AMA1-RON2 inh -25% and VACV Venus inh 24%.
For O=C(/C=C/c1cccs1)Nc1nc(-c2ccccc2)cs1 the results were AmpC no deterg -27%, SARS PLpro yeast -1%, AmpC inh detg -6% and AMA1-RON2 inh 4%.
`O=C(COC(=O)CSc1ccc([N+](=O)[O-])cc1)NC1CCCCCCC1` gave AmpC no deterg 32µM*, SARS PLpro yeast -17%, AmpC inh detg inconclusive, VACV mCherry inh -14%, AMA1-RON2 inh -13% and VACV Venus inh -7%.
Cc1nc(C)c(CC(=O)N2CCOc3ccc(CN4CCOCC4)cc3C2)s1 was read as VACV mCherry inh -8% and VACV Venus inh -6%.

Assay outcomes from PubChem.
